Sampled rows, rich in hits. Any-hit rate of the full collection: about 6.8%.
Pf Dd2 inh: inhibitors of Plasmodium falciparum Dd2 growth; P. falciparum Dd2 growth, SYBR Green, 72 h; hits give low values; activity change, % at 10 µM; 94,000 tested, 2.3% active; AID 1159554; in the data active = activity change below about -80%; inconclusive = no clear call, values can overlap the other calls
T cruzi growth-1: T. cruzi proliferation inhibition; inhibition, % at 8.34 µM; T. cruzi beta-gal in NIH3T3, GalScreen luminescence, 90 h; 77,000 tested, 5.9% active; AID 624255;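 active = mean inhibition above about 93%, with at least 55% of replicates each passing it, limit read from the data, passing the limit was not always enough; inconclusive = only one of those two conditions holds; inactive = neither condition holds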
C diff growth: blocks growth of Clostridium difficile. Clostridium difficile clinical isolate growth, OD600, 24 h; hits give low values. growth activity, negative = inhibition, % at 16 µg/mL (by protocol). 86,000 tested, 0.25% active. AID 1259249;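 active = mean growth activity at or below -80% and every replicate also at or below -80%; inconclusive = mean at or below -80% but some replicate above -80%; inactive = mean growth activity above -80%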;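 note: 0% = DMSO wells and -100% = levofloxacin 16 µg/mL wells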
T cruzi growth-2: inhibitors of T. cruzi proliferation. T. cruzi beta-gal in NIH3T3, GalScreen luminescence, 90 h. shares compounds with T cruzi growth-1. inhibition, % at 8.35 µM. AID 651739. 5,600 tested, 72% active;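 active = mean replicate inhibition above about 95% and at least 55% of replicates individually reaching it, limit read from the data; inconclusive = only one of the two criteria is met; inactive = neither criterion is met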
T cruzi growth-3: Trypanosoma cruzi proliferation inhibition; shares compounds with T cruzi growth-1; T. cruzi beta-gal in NIH3T3, GalScreen luminescence, 90 h; inhibition, % at 2.09 µM; 5,600 tested, 21% active;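 active = mean inhibition above about 95%, with at least 55% of replicates also reaching it, limit read from the data; inconclusive = meets just one of the two conditions; inactive = meets neither condition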;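 note: plate controls were neutral control median for no effect and positive control median for full effect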
3T3 cytotox: cytotoxicity in mouse NIH/3T3 fibroblasts. NIH/3T3 viability, CellTiter-Glo ATP luminescence, 90 h. AID 651742. 5,600 tested, 14% active. cytotoxicity (signal decrease), % at 8.35 µM. shares compounds with T cruzi growth-1;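 active = mean signal decrease across replicates above about 35% based on untreated-well scatter, with enough replicates individually passing, limit read from the data; inconclusive = no rule stated though some were filed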;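 note: 0% = median of neutral control wells and 100% = median of positive control wells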
NIH3T3 tox 2: cytotoxicity in mouse NIH/3T3 fibroblasts; shares compounds with T cruzi growth-1; NIH/3T3 viability, CellTiter-Glo ATP luminescence, 90 h; inhibition, % at 24.9 µM; 5,600 tested, 56% active; AID 651744;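 active = mean loss of cell viability signal at or above a set limit, and enough replicates individually reaching it; inconclusive = meets only the mean limit or only the replicate share; inactive = meets neither condition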;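 note: 0% = median of neutral control wells and 100% = median of positive control wells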
* marks the source's active call; other numbers are inactive results; ? = inconclusive; / = not tested or not shown; ! = a repeat was not active.

SMILES	Pf Dd2 inh	T cruzi growth-1	C diff growth	T cruzi growth-2	T cruzi growth-3	3T3 cytotox	NIH3T3 tox 2
CCNC(=O)C[C@H]1CC[C@@H]2[C@H](COC[C@@H](O)CN2C(=O)Nc2ccc(C(F)(F)F)cc2)O1	8	-31	62	/	/	/	/
N#C[C@@H]1[C@@H](c2ccc(C#CC3CCCC3)cc2)[C@H](CO)N1C(=O)c1cccc(F)c1	-55	/	-5	/	/	/	/
N#C[C@@H]1[C@@H](c2ccc(C#Cc3ccccc3F)cc2)[C@H](CO)N1C(=O)C1CCOCC1	-22	69	0	/	/	/	/
CCC(=O)N1C[C@H](C)[C@H](OC)CN(C)C(=O)c2cc(NC(=O)C3CCOCC3)ccc2OC[C@@H]1C	16	/	/	/	/	/	/
C[C@H](CO)N1C[C@H](C)[C@@H](CN(C)S(=O)(=O)c2cccc(F)c2)Oc2ncc(C#CC3CC3)cc2C1=O	-56	-88	/	/	/	/	/
C[C@H]1CN([C@@H](C)CO)C(=O)c2cc(NS(=O)(=O)c3cccs3)ccc2O[C@H]1CN(C)Cc1ccc(-c2ccccc2)cc1	8	?	16	85	-7	7	55*
COc1cccc(S(=O)(=O)N2CC[C@H]3[C@H](CO)Nc4ccc(C#Cc5cccnc5)cc4[C@H]32)c1	-36	/	2	/	/	/	/
CO[C@@H]1CC[C@@H]2CCOc3ccc(C#N)cc3C(=O)N(C)CCCC(=O)N(C)C[C@H]1O2	/	0	9	/	/	/	/
O=C(C[C@@H]1CC[C@H]2[C@@H](COC[C@@H](O)CN2C(=O)Nc2ccc(Cl)cc2)O1)NCCc1ccncc1	-2	71	30	/	/	/	/
C[C@H]1CN([C@@H](C)CO)C(=O)Cc2cc(NC(=O)C3CC3)ccc2O[C@H]1CN(C)C(=O)Nc1cccc2ccccc12	-17	-2	-4	/	/	/	/
COc1ccc(NC(=O)N(C)C[C@@H]2OCCCC[C@@H](C)Oc3ccc(NC(=O)Nc4ccccc4)cc3C(=O)N([C@H](C)CO)C[C@H]2C)cc1	-6	28	8	/	/	/	/
CO[C@H]1CN(C)C(=O)c2ccc(NC(C)=O)cc2OC[C@H](C)N(CCC(F)(F)F)C[C@@H]1C	-1	/	-7	/	/	/	/
C/C=C/c1ccc([C@H]2[C@@H](CO)N3CCCCN(C(=O)Nc4ccccc4F)C[C@@H]23)cc1	21	110*	-3	98*	52	-13	2
Cc1ccc(S(=O)(=O)Nc2ccc3c(c2)C(=O)N([C@H](C)CO)C[C@H](C)[C@H](CN(C)Cc2ccc(C(=O)O)cc2)OCCCC[C@H](C)O3)cc1	36	/	/	/	/	/	/
COc1cccc(-c2ccc([C@@H]3[C@H]4CN(C(=O)C5CCCCC5)CC(=O)N4[C@H]3CO)cc2)c1	-68	/	1	/	/	/	/
C[C@@H]1CN([C@@H](C)CO)C(=O)c2ccccc2-c2ccccc2CO[C@H]1CN(C)Cc1ccncc1	9	81	1	/	/	/	/
CCCNC(=O)[C@H]1[C@H](CO)[C@H]2Cn3c(ccc(C4=CCCC4)c3=O)[C@H]2N1C(=O)c1cnccn1	-4	99*	2	33	-7	5	7
C[C@H](CO)N1C[C@H](C)[C@@H](CN(C)Cc2ccc(C(=O)O)cc2)Oc2ccc(NC(=O)CCC(F)(F)F)cc2C1=O	5	24	2	/	/	/	/
C[C@@H]1CN([C@@H](C)CO)S(=O)(=O)c2ccc(C#CC3CC3)cc2O[C@H]1CN(C)C(=O)c1ccccc1	-67	?	2	?	53	29	48*
C[C@H](CO)N1C[C@H](C)[C@H](CN(C)Cc2ccccc2)Oc2ccc(NS(=O)(=O)c3ccc(F)cc3)cc2CC1=O	-41	72	-19	/	/	/	/
CCCN(C)C[C@H]1OCCCC[C@@H](C)Oc2ccc(NS(=O)(=O)c3ccc(F)cc3)cc2C(=O)N([C@@H](C)CO)C[C@H]1C	-28	82	4	/	/	/	/
CC=Cc1ccc2n(c1=O)C[C@@H]1[C@@H](CO)[C@H](C(=O)N3CCc4ccccc4C3)N(C(=O)C3CC3)[C@H]21 (mixture of isomers)	/	107*	12	69	7	2	12
C[C@@H]1CN([C@H](C)CO)S(=O)(=O)c2ccc(C3=CCCC3)cc2O[C@H]1CN(C)S(=O)(=O)c1ccc(F)cc1	-41	116*	6	107*	83	17	25*
